In PubChem BioAssay AID1159580 (chemical genetic matrix, 2015):
In all, about 5,500 compounds went through this assay and about 2,000 (36%) were called active. Inconclusive results (about 18%) are left out. No stated cut-off is given here; in the data, active means normalized growth mostly below about 0.91 (no sharp cut-off); inconclusive means no clear call, values can overlap the other calls; inactive means mostly above about 0.92. This is one part of the list.

Assay: chemical genetic growth profiling, strain panel (AID 1159580);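 further: tested at 20 µM; growth read once vehicle control cultures reached saturation at 30 °C; 1 = growth at the plate median or of vehicle wells; lower values mean less growth of the strain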
Settings: growth OD

Measured: normalized growth

O=C1C=C(O)c2ccccc2C1=O
active: S. cerevisiae deletion strains, locus YJR066W, strain TOR1, hits give low values 0.825 | S. cerevisiae deletion strains, locus YKR026C, strain gcn3, hits give low values 0.919 | S. cerevisiae deletion strains, locus YLR262C, strain YPT6 (second series), hits give low values 0.738 | S. cerevisiae deletion strains, locus YMR058W, strain fet3, hits give low values 0.872 | S. cerevisiae deletion strains, locus YMR231W, strain pep5, hits give low values 0.919 | S. cerevisiae deletion strains, locus YOR106W, strain vam3, hits give low values 0.863 | S. cerevisiae deletion strains, locus YOR231W, strain MKK1, hits give low values 0.797 | S. cerevisiae deletion strains, locus YPL051W, strain arl3, hits give low values 0.873 | S. cerevisiae deletion strains, locus YPL240C, strain hsp82, hits give low values 0.918 | S. cerevisiae deletion strains, locus YPL256C, strain CLN2, hits give low values 0.818
inactive: S. cerevisiae deletion strains, locus YJR043C, strain POL32, hits give low values 1.01 | S. cerevisiae deletion strains, locus YKL009W, strain mrt4, hits give low values 1.04 | S. cerevisiae deletion strains, locus YKL068W, hits give low values 0.942 | S. cerevisiae deletion strains, locus YKL085W, strain MDH1 (second series), hits give low values 0.947 | S. cerevisiae deletion strains, locus YKL085W, strain MDH1, hits give low values 0.947 | S. cerevisiae deletion strains, locus YKL160W, strain elf1, hits give low values 0.912 | S. cerevisiae deletion strains, locus YKR001C, strain vps1, hits give low values 0.9 | S. cerevisiae deletion strains, locus YKR091W, strain srl3, hits give low values 0.961 | S. cerevisiae deletion strains, locus YLL001W, strain dnm1, hits give low values 0.937 | S. cerevisiae deletion strains, locus YLL026W, hits give low values 0.952 | S. cerevisiae deletion strains, locus YLL041C, strain sdh2, hits give low values 0.939 | S. cerevisiae deletion strains, locus YLR027C, strain aat2, hits give low values 0.935 | S. cerevisiae deletion strains, locus YLR039C, strain RIC1, hits give low values 0.71 | S. cerevisiae deletion strains, locus YLR058C, strain SHM2, hits give low values 0.949 | S. cerevisiae deletion strains, locus YLR102C, strain apc9, hits give low values 0.982 | S. cerevisiae deletion strains, locus YLR113W, strain HOG1, hits give low values 0.867 | S. cerevisiae deletion strains, locus YLR221C, strain rsa3, hits give low values 0.925 | S. cerevisiae deletion strains, locus YLR258W, strain gsy2, hits give low values 0.944 | S. cerevisiae deletion strains, locus YLR262C, strain YPT6, hits give low values 0.82 | S. cerevisiae deletion strains, locus YLR268W, strain sec22, hits give low values 0.923 | S. cerevisiae deletion strains, locus YLR320W, strain mms22, hits give low values 0.949 | S. cerevisiae deletion strains, locus YLR330W, strain CHS5, hits give low values 0.959 | S. cerevisiae deletion strains, locus YLR342W, strain FKS1 (second series), hits give low values 1.04 | S. cerevisiae deletion strains, locus YLR342W, strain FKS1, hits give low values 0.948 | S. cerevisiae deletion strains, locus YLR357W, strain rsc2, hits give low values 0.932 | S. cerevisiae deletion strains, locus YLR370C, strain arc18, hits give low values 0.941 | S. cerevisiae deletion strains, locus YLR371W, strain rom2, hits give low values 0.966 | S. cerevisiae deletion strains, locus YLR384C, strain iki3, hits give low values 0.971 | S. cerevisiae deletion strains, locus YLR418C, strain cdc73, hits give low values 0.894 | S. cerevisiae deletion strains, locus YML016C, strain PPZ1, hits give low values 0.956 | S. cerevisiae deletion strains, locus YML032C, strain rad52, hits give low values 0.907 | S. cerevisiae deletion strains, locus YML120C, strain ndi1, hits give low values 0.93 | S. cerevisiae deletion strains, locus YML124C, strain tub3, hits give low values 0.964 | S. cerevisiae deletion strains, locus YMR078C, strain ctf18, hits give low values 0.989 | S. cerevisiae deletion strains, locus YMR125W, strain sto1, hits give low values 0.954 | S. cerevisiae deletion strains, locus YMR129W, hits give low values 0.937 | S. cerevisiae deletion strains, locus YMR205C, strain PFK2, hits give low values 0.994 | S. cerevisiae deletion strains, locus YMR223W, strain ubp8, hits give low values 0.944 | S. cerevisiae deletion strains, locus YMR307W, strain GAS1, hits give low values 0.863 | S. cerevisiae deletion strains, locus YNL067W, strain RPL9B, hits give low values 0.966 | S. cerevisiae deletion strains, locus YNL071W, strain lat1, hits give low values 0.945 | S. cerevisiae deletion strains, locus YNL128W, strain TEP1, hits give low values 0.974 | S. cerevisiae deletion strains, locus YNL183C, strain NPR1, hits give low values 0.884 | S. cerevisiae deletion strains, locus YNL209W, strain ssb2, hits give low values 0.941 | S. cerevisiae deletion strains, locus YNL233W, strain BNI4, hits give low values 0.978 | S. cerevisiae deletion strains, locus YNL248C, strain rpa49, hits give low values 0.951 | S. cerevisiae deletion strains, locus YNL250W, strain rad50, hits give low values 0.953 | S. cerevisiae deletion strains, locus YNL271C, strain bni1, hits give low values 0.941 | S. cerevisiae deletion strains, locus YNL298W, strain CLA4, hits give low values 0.968 | S. cerevisiae deletion strains, locus YNL307C, strain MCK1, hits give low values 0.968 | S. cerevisiae deletion strains, locus YNL322C, strain KRE1 (second series), hits give low values 0.944 | S. cerevisiae deletion strains, locus YNL322C, strain KRE1, hits give low values 0.971 | S. cerevisiae deletion strains, locus YNR049C, strain mso1, hits give low values 0.958 | S. cerevisiae deletion strains, locus YNR052C, strain pop2, hits give low values 0.941 | S. cerevisiae deletion strains, locus YOL006C, strain TOP1, hits give low values 0.865 | S. cerevisiae deletion strains, locus YOL012C, strain htz1 0.668 | S. cerevisiae deletion strains, locus YOL147C, strain pex11, hits give low values 0.955 | S. cerevisiae deletion strains, locus YOR001W, strain rrp6, hits give low values 0.931 | S. cerevisiae deletion strains, locus YOR061W, strain CKA2, hits give low values 0.979 | S. cerevisiae deletion strains, locus YOR069W, strain VPS5, hits give low values 0.971 | S. cerevisiae deletion strains, locus YOR070C, strain gyp1, hits give low values 0.956 | S. cerevisiae deletion strains, locus YOR080W, strain dia2, hits give low values 0.951 | S. cerevisiae deletion strains, locus YOR083W, strain WHI5, hits give low values 0.904 | S. cerevisiae deletion strains, locus YOR136W, strain idh2, hits give low values 0.952 | S. cerevisiae deletion strains, locus YOR144C, strain elg1, hits give low values 0.966 | S. cerevisiae deletion strains, locus YOR184W, strain ser1, hits give low values 0.918 | S. cerevisiae deletion strains, locus YOR265W, strain rbl2, hits give low values 0.944 | S. cerevisiae deletion strains, locus YOR270C, strain vph1, hits give low values 0.846 | S. cerevisiae deletion strains, locus YOR290C, strain snf2, hits give low values 0.902 | S. cerevisiae deletion strains, locus YOR316C, strain cot1, hits give low values 0.98 | S. cerevisiae deletion strains, locus YPL078C, strain atp4, hits give low values 0.897 | S. cerevisiae deletion strains, locus YPL106C, strain sse1, hits give low values 0.866 | S. cerevisiae deletion strains, locus YPL241C, strain CIN2, hits give low values 0.967 | S. cerevisiae deletion strains, locus YPR119W, strain clb2, hits give low values 0.966 | S. cerevisiae deletion strains, locus YPR141C, strain kar3, hits give low values 0.948 | S. cerevisiae deletion strains, locus YPR163C, strain tif3, hits give low values 0.995 | S. cerevisiae deletion strains, locus YPR167C, strain met16, hits give low values 0.956 | S. cerevisiae deletion strains, strain wtn01, hits give low values 0.967 | S. cerevisiae strains, strain wild type, hits give low values 0.978
